± gives the standard deviation of the averaged measurements.
Legend:
IL-6-GFP PC-9GR = experiment: cell viability (CCK-8 OD) relative to DMSO control (fraction of control); higher = more viable cells; conditions: compound concentration: 10 uM; treatment time: 48 h
In short: (§1)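 Compounds from a purchased library of 510 were each tested at a final 10 μM for 48 h on PC-9 and PC-9GR lung cancer cells plated at 3000 cells/well in 96-well plates. These cells overexpressed IL-6-GFP from a lentiviral construct. Viability came from CCK-8 absorbance, given as the optical density of each well over that of the vehicle control well, across independent replicates numbering two.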

IL-6-GFP PC-9 = experiment: as above; conditions: compound concentration: 10 uM; treatment time: 48 h
In short: as §1

Structure (SMILES)	cell viability (IL-6-GFP PC-9GR)	cell viability (IL-6-GFP PC-9)
COc1cc(CNC(=O)CCCC/C=C\C(C)C)ccc1O [Zucapsaicin]	0.332 ± 0.62	1.22 ± 0.092
O=C(O)CCCN1CCC(OC(c2ccc(Cl)cc2)c2ccccn2)CC1 (centres undefined) [Bepotastine]	0.797 ± 0.031	1.06 ± 0.18
CN1C(C(=O)Nc2ccccn2)=C(O)c2sc(Cl)cc2S1(=O)=O [Lornoxicam]	0.71 ± 0.3	1.1 ± 0.23
CC(=O)C1CCC2C3CC(C)C4=CC(=O)CCC4(C)C3C(O)CC12C (centres undefined) [Medrysone]	0.958 ± 0.024	1.15 ± 0.051
CC1CC2C3CCC4=CC(=O)C=CC4(C)C3(F)C(O)CC2(C)C1(O)C(=O)CO (centres undefined) [Betamethasone]	1.24 ± 0.11	1.29 ± 0.29
CS(=O)(=O)O.Cc1ccc(NC(=O)c2ccc(CN3CCN(C)CC3)cc2)cc1Nc1nccc(-c2cccnc2)n1 [Imatinib Mesylate (STI571)]	1.26 ± 0.07	1.1 ± 0.1
Cc1nnc(C(=O)NC(C)(C)c2nc(C(=O)NCc3ccc(F)cc3)c([O-])c(=O)n2C)o1.[K+] [Raltegravir potassium]	1.37 ± 0.48	1.12 ± 0.16
